Tgondii IFNg: blocks Toxoplasma gondii growth in the presence of IFN-gamma | Toxoplasma gondii growth in IFN-gamma-treated host cells; active compounds read low | activity change, negative = inhibition, % (no concentration beside the values) | hit rate 3.8% among 69,000 | AID 1259416; in the data active = activity change below about -70%, passing the limit was not always enough;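 also: host cells are HeLa cells infected with Toxoplasma gondii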
Active calls of the source: *; ! = not active in a repeat. This is one part of a sample in which hits are shown more often than they occur.

SMILES | Tgondii IFNg
CNC(=O)CCN(C)Cc1cccc2c(C)c(C)[nH]c12 | 14.7
COc1ccc2c(c1)NC1(CCN(C(=O)NCc3ccc(F)cc3)CC1)c1cccn1-2 | 318.9
Cc1ccc(S(=O)(=O)Nc2ccc3c(c2)C(=O)N([C@@H](C)CO)C[C@H](C)[C@H](CN(C)S(=O)(=O)c2cccs2)OCCCC[C@@H](C)O3)cc1 | -99.4*
COCCCN1CC2(CCCCN2C(C)=O)CC1=O (stereo unspecified) | 116.7
COc1ccc(-c2nnn(CC(=O)Nc3ccc(C)cc3)n2)cc1 | -96.8*
CCN1c2cc(C)ccc2-n2cccc2C12CCN(S(=O)(=O)c1ccc(C)c(C)c1)CC2 | -111.9*
CN(C)C(=O)CN1CCN(Cc2cccc(C(=O)Nc3cnn(C)c3)c2)CC1 | 11.1
O=C(NC1CC1)N1C[C@@H]2OCC(=O)N(Cc3cccc(F)c3)[C@H]2C1 | -19.9
CCC(=O)NCc1cccc(-c2ccc(OC)cc2OC)c1 | -1.1
COC(=O)C1=C(C)NC(C)=C(C(=O)OCCCN2CCC(c3ccccc3)(c3ccccc3)CC2)[C@H]1c1cccc([N+](=O)[O-])c1 | -71.3*!
CN1C(C)(C)CC(Nc2nc(-c3ccccn3)nc3c2CCNC3)CC1(C)C | -4.1
Cc1cnc(C(=O)N2CC[C@H](O)[C@@H]2Cc2cnn(C)c2)cn1 | 2.1
NC1=NN=C(c2ccc3c(c2)OCCO3)CS1 | -81.4*
CCC(=O)NCc1ccccc1-c1ccccc1CO | -38.6
CCOC(=O)c1cc(C)n(N(C)c2cc(C(F)(F)F)ccn2)c1C | 84.3
CCN1CCC2(CC1)OC(=O)C(C)=C2C(=O)Nc1ccc(OC)c(Cl)c1 | 218.3
CCn1ccc2cc(S(=O)(=O)N3CCC(C(=O)N4CCN(c5ccccn5)CC4)CC3)ccc21 | 44.1
CC(C)SCC(=O)N1CCc2c(nc(-c3ccccc3)nc2N(C)C)C1 | -26.4
Cc1nc(-c2ccccn2)nc(SCC(=O)N2CCOCC2)c1Cl | -24.1
Cc1cc(C)c(S(=O)(=O)N2CCc3nc(-c4ccccc4)sc3C2)c(C)c1 | -5.6
COCCN1C(=O)C2(CCN(C(=O)c3cccn3C)CC2)c2ccccc21 | -18.5
COc1cccc(-n2c(=O)c(C(=O)NCc3ccc(F)cc3)c(O)c3cccnc32)c1 | 16.4
CC(Oc1ccc2c(c1)OCO2)c1nc(CC2CCN(C)CC2)no1 (stereo unspecified) | -30.2
CCN1C(=O)CCc2cc(NC(=O)c3ccsc3)ccc21 | 83.9
Cc1ccc(C(=O)N2CCCC3(CC(Oc4cccnc4)CO3)C2)o1 (stereo unspecified) | -2.9
SMILES | Tgondii IFNg
CC12CCC3c4ccc(O)cc4CCC3C1C[C@H](O)[C@@H]2O (stereo partly specified) | 8.2
O=C(CCc1c[nH]c2ccccc12)N1CCN(c2cc(-c3cccnc3)[nH]n2)CC1 | 104.0
O=C(NCCc1csc(-c2cccc(F)c2)n1)C(=O)Nc1ccccc1 | -34.0
O=C(O)CCNC(=O)c1ccccc1 | 11.2
Cc1cccc(NC(=O)COc2nc(C)nc3ccccc23)c1 | -7.7
C[C@]12CC[C@@H]3c4ccc(O)cc4CC[C@H]3[C@@H]1CC[C@@H]2O | -83.8*
Cc1cc(=O)n(CC(=O)N2C[C@@H]3C4CCC(CC4)[C@@H]3C2)nc1C | 18.8
Fc1cccc(CNc2nc(-c3nnc(-c4ccc(Cl)cc4)o3)nc3ccccc23)c1 | 90.3
COc1ccc(NC(=O)N2CCC(c3nc(C(=O)N4CCCC4)c(C)o3)CC2)cc1 | -4.5
Cc1ccc(Nc2ccc(C(=O)N3CCCCC3)cn2)cc1 | 311.8
COCCCNC(=O)Cn1ncc2c(N3CCC(C)CC3)ncnc21 | 61.3
CO[C@H]1CN(C)C(=O)c2cc(NC(=O)c3cnccn3)ccc2OC[C@@H](C)NC[C@@H]1C | -0.4
COCCC(=O)c1cc(-c2ccn(-c3ccccc3)n2)n2ccccc12 | 88.6
CCc1[nH]c2ccc(CNC(=O)CNS(C)(=O)=O)cc2c1C | 6.5
COc1ccc(-c2cc(=O)c3ccc(O)cc3o2)cc1 | -7.5
Cc1ccc(CN2CCC3(CC2)OC(C(=O)N(C)C)c2ccccc23)o1 (stereo unspecified) | 61.6
OCC1OC(n2cnc3c(NC4CCCC4)nc(Cl)nc32)C(O)C1O (stereo unspecified) | 2.4
CCc1ccc(-c2nccn2CCCn2ccnc2)cc1 | -5.1
CC(C)N(C)Cc1ncn2c1CN(S(=O)(=O)c1cccs1)CCC2 | 3.6
Oc1ccc(Cl)c2cccnc12 | 12.2
Cc1ccc(C2(C(=O)N3CCNCC3C(=O)N3CCN(C)CC3)CC2)cc1 (stereo unspecified) | -5.2
Cc1oc(-c2ccc(C(=O)NC3CCCCCC3)cc2)nc1CN1CCc2ccccc21 | -93.0*
CC(=O)[C@@]1(O)CC[C@H]2[C@@H]3CCC4=CC(=O)CC[C@]4(C)[C@H]3CC[C@@]21C | 7.9
CC(=O)N1CC2(CCN(C(=O)c3ccc(-n4ccnc4)cc3)CC2)CC1C(=O)O (stereo unspecified) | -39.8
Cc1cc(C(F)(F)F)n2nc(C3CCCN(C(=O)c4cc5c(s4)CCCC5)C3)cc2n1 (stereo unspecified) | -103.6*
SMILES | Tgondii IFNg
O=c1c(O)c(-c2ccccc2)oc2cc(O)cc(O)c12 | 66.5
Cn1cnc(C(=O)N2CC[C@@H]3OCCN(Cc4ccncc4)[C@@H]3C2)c1 | -3.2
Cc1ccc(S(=O)(=O)Nc2ccc3c(c2)C(=O)N([C@@H](C)CO)C[C@H](C)[C@@H](CN(C)S(=O)(=O)c2cccs2)OCCCC[C@@H](C)O3)cc1 | -90.4*
CC(C)(C)c1ccc2cc(C#N)c(C#N)cc2c1 | -80.0*
COc1ccc2[nH]c3c(c2c1)CCNC3C1CC=C(C)CC1 (stereo unspecified) | -84.0*
CN(Cc1cc(-c2ccncc2)no1)Cc1ccc(Cl)s1 | -13.1
c1ccc(CNc2ncc(CN3CCC4(CCOCC4)CC3)cn2)cc1 | 83.5
COc1cccc(CNC(=O)CCC2CCCN(c3nc4ccccc4o3)C2)c1 (stereo unspecified) | 16.4
CCC(C)NC(=O)c1nc(Nc2ccc(C)cc2)c2ccccc2n1 (stereo unspecified) | -35.8
COc1ccc(-c2ncnc3c2c(C(=O)N2CCCC2)c2ccccn23)cc1 | -50.4
Cc1cccc2[nH]c(CCNC(=O)C(C)n3cc(Cl)cn3)nc12 (stereo unspecified) | -1.1
Cc1cc(N2CCCN(Cc3ccc(C4CCCCO4)o3)CC2)ccn1 (stereo unspecified) | -2.1
Cc1ccc(-c2nc(Cn3nnc(C(=O)NCc4ccc5c(c4)OCO5)c3C)c(C)o2)cc1 | -45.0
COCCN1C(=O)CC2C1CCN2C(=O)c1cccc(C#N)c1 (stereo unspecified) | -2.9
COc1ccc(-c2ccccc2C(N)=O)cc1Cl | 7.4
CCN1c2cc(C)ccc2-n2cccc2C12CCN(C(=O)Nc1cc(F)ccc1F)CC2 | -50.7
Cc1ccc(C)c(N2CCN(C(=O)c3csc(C(=O)NC4CC4)n3)CC2)c1 | -3.5
Cc1nccn1Cc1ccccc1C(=O)N1CCN(CCOC(C)C)CC1 | -0.1
Cc1ccc(CN2CCCn3c(nc(Cn4ccnc4)cc3=O)C2)s1 | -2.7
Cc1cc(C(=O)Oc2ccc(Cl)cc2)no1 | 0.0
CCOCCCNC(=O)c1nc(-c2cccc(F)c2)n2c1CCCCC2 | 100.0
CC1NCCn2c(COCc3ccccn3)cnc21 (stereo unspecified) | -83.3*
CC1CCc2cc(F)ccc2N1C(=O)CSc1ncc(-c2ccccc2)n1C1CCCC1 (stereo unspecified) | -80.1*
O=C1CCCN1CCCC(=O)N1C2CCC1Cn1c(nc3ccccc3c1=O)C2 (stereo unspecified) | -8.1
Cc1ccc(Cn2c(-c3ccc(F)cc3)c(-c3ccc(F)cc3)nnc2=O)cc1 | -83.0*
Cc1cccc(N2CC3(CCN(C(=O)c4cnc5ccccc5c4)C3)CC2=O)c1 (stereo unspecified) | -63.1
CCC(NC(=O)Cc1nc2ccc(Cl)cc2[nH]1)c1ncccc1C (stereo unspecified) | 0.2
CCOc1ncccc1-c1cc(CC)nc(N(C)C)n1 | 6.0
